Assay [1] is described as follows: antimalarial activity against Dd2 strain (AID 2302;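 active means growth inhibition above 50% at the single 2 µM test dose, taken to imply half-maximal potency below 2 µM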;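 further: 0% = DMSO untreated growth and 100% = chloroquine plus artemisinin killed control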). The following applies: P. falciparum Dd2 in RBCs, LDH growth readout, 72 h; at 2 µM; stronger effect = higher value.
The nature of assay [2]: human hepatoma cell viability loss – ATP luminescence, cytotoxicity control for P. falciparum antimalarial project, primary screen (AID 2303;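 active means inhibition above 50%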;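 further: 0% = DMSO wells and 100% = digitonin-killed cells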). Particulars: HepG2 viability, 24-48 h, at 10 µM, stronger effect = higher value.
Assay [3] addresses L-lactate dehydrogenase (Plasmodium falciparum (isolate CDC / Honduras)) (UniProt Q27743). Briefly: PfLDH activity inhibition – cell lysate, 3D7 strain, counter-screen for P. falciparum growth inhibition project (AID 2304).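 Further: 0% = vehicle and 100% = reference inhibitor.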 Particulars: P. falciparum 3D7 crude extract, LDH APAD/NBT absorbance; at 2 µM; stronger effect = higher value.
A short description of assay [4]: inhibition of 3D7 malaria parasite growth – strain 3D7 (AID 2306).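 Further: 0% = DMSO wells and 100% = chloroquine plus artemisinin control wells.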 The following applies: P. falciparum 3D7 erythrocytic growth, LDH absorbance, 72 h; at 2 µM; stronger effect = higher value.
Assay [5] deals with Calcium-dependent protein kinase 1 (Plasmodium falciparum (isolate 3D7)) (UniProt P62344). Kind of assay: PfCDPK1 kinase inhibitors, biochemical, TCAMS library (AID 1159585; cut-off not given, nearly all actives have IC50 up to about 0.98 µM;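 further: inhibitors leave more ATP so luminescence rises with inhibition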). Particulars: recombinant PfCDPK1, Kinase-Glo ATP depletion luminescence.
Chain of Calcium-dependent protein kinase 1 (Plasmodium falciparum (isolate 3D7)) (P62344 whole entry, looked up): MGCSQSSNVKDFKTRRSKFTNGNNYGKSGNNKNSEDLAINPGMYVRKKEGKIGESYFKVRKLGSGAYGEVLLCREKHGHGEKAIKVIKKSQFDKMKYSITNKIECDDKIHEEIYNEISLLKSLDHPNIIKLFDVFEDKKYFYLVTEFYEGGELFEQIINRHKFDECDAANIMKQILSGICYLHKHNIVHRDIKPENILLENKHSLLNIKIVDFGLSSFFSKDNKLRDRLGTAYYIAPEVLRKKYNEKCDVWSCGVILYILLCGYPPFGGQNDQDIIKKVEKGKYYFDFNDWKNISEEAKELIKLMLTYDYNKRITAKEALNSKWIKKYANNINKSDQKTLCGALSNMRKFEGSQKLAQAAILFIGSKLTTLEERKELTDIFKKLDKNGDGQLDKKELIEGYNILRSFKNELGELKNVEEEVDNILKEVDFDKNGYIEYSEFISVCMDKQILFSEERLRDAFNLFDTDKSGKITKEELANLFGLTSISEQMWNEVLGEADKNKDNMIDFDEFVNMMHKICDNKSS
Assay [6] deals with Plasmodium falciparum protein kinase 6 (PK6, PF3D7_1337100) (UniProt Q8IDW1). Briefly: PfPK6 kinase inhibitors, biochemical, TCAMS library (AID 1159586). Particulars: recombinant PfPK6, Kinase-Glo ATP depletion luminescence.
Chain of Plasmodium falciparum protein kinase 6 (PK6, PF3D7_1337100) (Q8IDW1 1-305): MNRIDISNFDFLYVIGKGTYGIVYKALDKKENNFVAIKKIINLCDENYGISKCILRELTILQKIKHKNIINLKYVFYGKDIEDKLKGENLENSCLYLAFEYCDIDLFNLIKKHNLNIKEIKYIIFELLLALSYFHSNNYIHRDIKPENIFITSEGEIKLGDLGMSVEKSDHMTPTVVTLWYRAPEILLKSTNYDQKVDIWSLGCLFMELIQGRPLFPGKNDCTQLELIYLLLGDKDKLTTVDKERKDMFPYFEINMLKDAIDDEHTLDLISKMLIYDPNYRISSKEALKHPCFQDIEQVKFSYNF
The target of assay [7] is Protein kinase 7 (PK7), Plasmodium falciparum 3D7 (PF3D7_0213400) (UniProt Q7YTF7). Briefly: inhibition of Plasmodium PK7 catalytic activity – biochemical, TCAMS antimalarial set, Kinase-Glo luminescence (AID 1159587). The following applies: recombinant PfPK7, Kinase-Glo ATP depletion luminescence.
Chain of Protein kinase 7 (PK7), Plasmodium falciparum 3D7 (PF3D7_0213400) (Q7YTF7 1-343): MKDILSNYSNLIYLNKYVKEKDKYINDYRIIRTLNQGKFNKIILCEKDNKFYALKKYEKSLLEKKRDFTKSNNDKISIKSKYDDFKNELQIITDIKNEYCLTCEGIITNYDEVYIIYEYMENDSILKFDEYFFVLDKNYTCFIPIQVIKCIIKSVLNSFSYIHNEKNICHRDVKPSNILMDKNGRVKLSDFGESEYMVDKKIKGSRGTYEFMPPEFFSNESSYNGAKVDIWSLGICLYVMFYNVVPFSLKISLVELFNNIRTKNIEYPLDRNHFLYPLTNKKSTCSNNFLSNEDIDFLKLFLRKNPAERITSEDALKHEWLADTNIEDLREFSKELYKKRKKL
For assay [8], the target named is Calcium-dependent protein kinase 4 (Plasmodium falciparum (isolate 3D7)) (UniProt Q8IBS5). Kind of assay: PfCDPK4 kinase inhibitors, biochemical, TCAMS library (AID 1159588; cut-off not given, nearly all actives have IC50 up to about 0.91 µM). The following applies: recombinant PfCDPK4, Kinase-Glo ATP depletion luminescence.
Chain of Calcium-dependent protein kinase 4 (Plasmodium falciparum (isolate 3D7)) (Q8IBS5 whole entry, looked up): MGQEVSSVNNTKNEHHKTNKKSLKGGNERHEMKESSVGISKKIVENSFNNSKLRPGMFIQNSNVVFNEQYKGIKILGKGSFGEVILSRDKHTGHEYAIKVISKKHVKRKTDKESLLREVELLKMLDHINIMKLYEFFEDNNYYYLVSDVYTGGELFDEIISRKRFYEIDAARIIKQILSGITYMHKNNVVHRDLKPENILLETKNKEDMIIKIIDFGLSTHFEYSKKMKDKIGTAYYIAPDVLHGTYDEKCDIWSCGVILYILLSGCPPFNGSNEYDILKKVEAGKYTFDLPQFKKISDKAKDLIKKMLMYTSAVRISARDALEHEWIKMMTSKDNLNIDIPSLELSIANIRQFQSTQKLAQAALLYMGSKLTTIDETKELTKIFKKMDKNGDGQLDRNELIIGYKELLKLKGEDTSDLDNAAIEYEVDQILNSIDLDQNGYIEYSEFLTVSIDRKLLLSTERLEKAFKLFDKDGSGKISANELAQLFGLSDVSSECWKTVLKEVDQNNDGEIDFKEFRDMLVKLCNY

Here are results for 20 molecules from PubChem BioAssay.

Values without a mark were called inactive. For some of these results: Results with a measured potency or affinity are listed apart. Calls of active or inactive are those of the source. Unless noted, how the calls were made is not given here.

Chain of L-lactate dehydrogenase (Plasmodium falciparum (isolate CDC / Honduras)) (Q27743 whole entry, looked up): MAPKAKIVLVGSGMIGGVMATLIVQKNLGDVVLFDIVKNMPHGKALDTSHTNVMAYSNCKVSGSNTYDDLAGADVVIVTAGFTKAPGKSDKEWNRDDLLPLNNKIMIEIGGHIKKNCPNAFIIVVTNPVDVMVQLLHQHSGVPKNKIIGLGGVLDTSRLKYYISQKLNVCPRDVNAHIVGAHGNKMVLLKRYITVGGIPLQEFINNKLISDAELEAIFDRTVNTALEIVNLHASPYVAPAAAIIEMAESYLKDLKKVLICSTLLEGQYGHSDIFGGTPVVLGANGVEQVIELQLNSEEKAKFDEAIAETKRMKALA

On to `Cc1cc(C(=O)N[C@H]2CCN(Cc3ccc(OCCCN(C)C)cc3)C2)ccc1Br`, for which the growth inhibition in assay [1] was 62% (active); in assay [4], 97% (active). Also, the inhibition in assay [2] was 88% (active); in assay [3], -4%. In addition, the result in assay [5], in assay [6], in assay [7] and in assay [8] was inactive.
For `CC(C)c1ccc(NC(=O)c2ccc(C(=O)NC3CCN(Cc4ccccc4)CC3)cc2)cc1`, the growth inhibition in assay [1] is 7%; in assay [4], 88% (active). In addition, the inhibition in assay [2] is 30%; in assay [3], -3%. For the same molecule, the result in assay [5], in assay [6], in assay [7] and in assay [8] was inactive.
Take `C[C@H](Cc1ccc(OCCCCCCOc2ccc(C[C@@H](C)NC(=O)[C@H](O)c3cccc(Cl)c3)cc2)cc1)NC[C@H](O)c1cccc(Cl)c1`: the growth inhibition in assay [1] and in assay [4] was 99% (active) throughout. For the same molecule, the inhibition is 39% in assay [2] and -3% in assay [3]. Moreover, the outcome in assay [5], in assay [6], in assay [7] and in assay [8] was inactive.
Take `Nc1ncc(-c2cccc(OCc3ccccc3)c2)cc1-c1nnc2ccc(Cl)nn12`: the growth inhibition in assay [1] is 7%; in assay [4], 94% (active). For the same molecule, the inhibition in assay [2] is -7%; in assay [3], -5%. Moreover, the result in assay [5], in assay [6], in assay [7] and in assay [8] was inactive.
Take `CCOc1ccc2nc(C)cc(NN=Cc3cccc([N+](=O)[O-])c3)c2c1`: the figures for the growth inhibition in assay [1] and in assay [4] were 93% (active) and 101% (active), respectively. Moreover, the inhibition in assay [2] is 7%; in assay [3], 0%. The result in assay [5], in assay [6], in assay [7] and in assay [8] was inactive.
As to `COc1ccc(-c2cn3c(C(=O)Nc4ccccc4Cl)c(-c4ccccc4)c4c3n2CCCC4)cc1`, the growth inhibition in assay [1] was 1%; in assay [4] it was 100% (active). The inhibition in assay [2] was 7%; in assay [3], -4%. The result in assay [5], in assay [6], in assay [7] and in assay [8] was inactive.
As for `COc1ccc(C2CC(c3ccccc3O)=NN2C(=O)c2ccco2)cc1OC` (stereo not given), the growth inhibition is 68% (active) in assay [1] and 96% (active) in assay [4]. The inhibition in assay [2] was 11%; in assay [3], 1%. Also, the result in assay [5], in assay [6], in assay [7] and in assay [8] was inactive.
As for `CC(=O)C1=NN(c2ccc(C)cc2)C(c2cccs2)N1c1ccccc1` (stereo not given), the growth inhibition in assay [1] was 64% (active); in assay [4], 89% (active). The inhibition in assay [2] and in assay [3] was -4% throughout. Moreover, the outcome in assay [5], in assay [6], in assay [7] and in assay [8] was inactive.
Consider `Cc1c(NC(=O)COc2ccc(Cl)cc2C(=O)c2cc(F)cc(C(F)(F)F)c2)ccc2ncsc12`, for which the results for the growth inhibition in assay [1] and in assay [4] were 18% and 86% (active), respectively. Moreover, the inhibition in assay [2] and in assay [3] was -2% each time. The result in assay [5], in assay [6], in assay [7] and in assay [8] was inactive.
As for `CC(=O)Nc1ccc(OCCCCN(Cc2ccccc2C(F)(F)F)c2ccc(C#N)c(C(F)(F)F)c2)c(Cl)c1`, the growth inhibition in assay [1] was 71% (active); in assay [4], 98% (active). For the same molecule, the inhibition in assay [2] is -1%; in assay [3], -3%. Also, the outcome in assay [5], in assay [6], in assay [7] and in assay [8] was inactive.
With `CCCCNCc1ccc(-c2nc(CN(CCCN3CCN(C)CC3)C(=O)Nc3cccc(Cl)c3)cs2)cc1`, the growth inhibition in assay [1] was 73% (active); in assay [4], 99% (active). Moreover, the inhibition was 35% in assay [2] and 4% in assay [3]. Also, the outcome in assay [5], in assay [6], in assay [7] and in assay [8] was inactive.
On to `COc1ccc(-c2cc(C(=O)N[C@@H](CC3CCCCC3)C(=O)NC3CCCc4ccccc43)ccc2O)cc1` (stereo not given in full), for which the growth inhibition was 97% (active) in assay [1] and 98% (active) in assay [4]. For the same molecule, the inhibition in assay [2] was 7%; in assay [3] it was -1%. Moreover, the result in assay [5], in assay [6], in assay [7] and in assay [8] was inactive.
Consider `O=C(/C=C/c1cccc(C(F)(F)F)c1)NCCCCCN1CCC(c2c[nH]c3ccccc23)CC1`, for which the growth inhibition was 14% in assay [1] and 90% (active) in assay [4]. The inhibition in assay [2] was 70% (active); in assay [3], 0%. Moreover, the result in assay [5], in assay [6], in assay [7] and in assay [8] was inactive.
On to `COc1ccccc1N1CCN(CCCCNC(=O)c2ccc(NC(=O)c3ccc(C(F)(F)F)cc3)cc2)CC1`, for which the figures for the growth inhibition in assay [1] and in assay [4] were 37% and 100% (active), respectively. In addition, the values for the inhibition in assay [2] and in assay [3] were 25% and 0%, respectively. Besides, the result in assay [5], in assay [6], in assay [7] and in assay [8] was inactive.
With `CCCCNS(=O)(=O)c1ccc(NC(=O)c2cc([N+](=O)[O-])ccc2Cl)cc1`, the growth inhibition in assay [1] is 47%; in assay [4], 92% (active). Moreover, the inhibition is 12% in assay [2] and -3% in assay [3]. Moreover, the outcome in assay [5], in assay [6], in assay [7] and in assay [8] was inactive.
Take `Cc1cc(=O)c2cc(Oc3ccc(OC(F)(F)F)cc3)ccc2[nH]1`: the values for the growth inhibition in assay [1] and in assay [4] were 71% (active) and 86% (active), respectively. In addition, the results for the inhibition in assay [2] and in assay [3] were 20% and -2%, respectively. Moreover, the result in assay [5], in assay [6], in assay [7] and in assay [8] was inactive.
Take `CC(Cc1ccc(CN(CC(N)=O)Cc2ccc(CC(C)NCCc3cccc(Cl)c3)cc2)cc1)NCCc1cccc(Cl)c1` (stereo not given): the figures for the growth inhibition in assay [1] and in assay [4] were 68% (active) and 95% (active), respectively. Further, the inhibition in assay [2] is 26%; in assay [3], 2%. The outcome in assay [5], in assay [6], in assay [7] and in assay [8] was inactive.
Consider `CNC(=O)c1cnc(Nc2ccc(OCC(O)CN(C)C)cc2)nc1Nc1cccc(OC)c1` (stereo not given), for which the growth inhibition in assay [1] was 97% (active); in assay [4] it was 103% (active). Moreover, the values for the inhibition in assay [2] and in assay [3] were 31% and 1%, respectively. The result in assay [5], in assay [6], in assay [7] and in assay [8] was inactive.
With `O=C(COc1ccccc1Cc1ccccc1)Nc1cc(Cl)ccc1-n1cncn1`, the growth inhibition in assay [1] was 93% (active); in assay [4], 92% (active). The inhibition in assay [2] is 5%; in assay [3], -2%. In addition, the result in assay [5], in assay [6], in assay [7] and in assay [8] was inactive.
Turning to `CCCCCCCN1CC[C@@H](CCCc2ccnc3ccc(OCC4CCCNC4)cc23)[C@@H](CC)C1` (stereo not given in full), the growth inhibition in assay [1] is 100% (active); in assay [4], 98% (active). For the same molecule, the results for the inhibition in assay [2] and in assay [3] were 99% (active) and -1%, respectively. Besides, the outcome in assay [5], in assay [6], in assay [7] and in assay [8] was inactive.
